Many of the other results were omitted from the sample, so hits are more common in it than they were.
Tgondii IFNg: T. gondii growth inhibition with IFN-gamma, primary screen, cell-based. Toxoplasma gondii growth in IFN-gamma-treated host cells; hits give low values. activity change, negative = inhibition, % (test concentration not listed). 69,000 tested, 3.8% active. AID 1259416, 2018; in the data active = activity change below about -70%, passing the limit was not always enough;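 note: host cells are HeLa cells infected with Toxoplasma gondii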
Of the large screens only hits and unclear results are named; the others gave an inactive call; ! = repeats disagree.

Cc1nnc(NC(=O)C2CC(=O)N(CCc3c[nH]c4ccc(Cl)cc34)C2)s1 (centres undefined)	none
OC(c1cccnc1)c1ccccc1N1CCN(Cc2ccco2)CC1 (centres undefined)	none
CN(C)Cc1cncc2c1CCN(C(=O)c1ccc3c(c1)OCO3)C2	none
c1ccc(Oc2cccc3cccnc23)nc1	none
Oc1c(Cl)cc(Cl)cc1Sc1cc(Cl)cc(Cl)c1O	Tgondii IFNg -84!
CCCCCC(=O)Nc1ccc2c(c1)Cc1ccccc1-2	none
COc1ccccc1CN(CCCn1ccnc1)Cc1ccc(F)c(F)c1	none
Cc1cccn2cc(C(=O)N3CC[C@@H](c4ccc5c(c4)OCO5)[C@H](O)C3)nc12	none
COC(=O)Nc1nc2ccc(C(=O)c3ccccc3)cc2[nH]1	Tgondii IFNg -79
CC1NCCn2c(COCc3ccccn3)cnc21 (centres undefined)	Tgondii IFNg -83
CCS(=O)CCC(=O)Nc1ccc(NC(=O)c2ccc(C)o2)cc1 (centres undefined)	none
Cc1nn(C)cc1NC(=O)c1ccc(=O)n(CC(=O)NC2CCCCC2)c1	none
CCOC(=O)c1nc(N(CC)c2ccccc2)c2ccccc2n1	none
O=C(Cc1ccc(Cl)cc1)NCCCNC(=O)c1cnccn1	none
COc1ccc(-c2nc(Nc3ccccc3)c3ccccc3n2)cc1	none
Cc1ccc(C2c3[nH]c4ccccc4c3CCN2C(=O)c2ccc(Br)cc2)cc1 (centres undefined)	none
COC(=O)c1ccc(OC)c(CN2CCN(CC(C)C)C(=O)C2C)c1 (centres undefined)	none
O=C(N/N=C/c1ccccc1O)c1ccccc1O	Tgondii IFNg -83
O=C(c1cccnc1)N1CCC(c2cccc(Cc3ccccc3F)n2)CC1	none
Cc1ccc(C)c(-c2coc(-c3ccc(NC(=O)c4cccs4)cc3)n2)c1	none
O=C(CCSc1ccccn1)c1ccc(Cl)cc1	none
Cc1[nH]n(-c2ccccc2)c(=O)c1N=Nc1c(C)n(C)n(-c2ccccc2)c1=O	Tgondii IFNg -92
COc1ccc(-n2c(C)c([N+](=O)[O-])c3ccc(O)cc32)cc1	Tgondii IFNg -77
Cc1nc2c(C(=O)N3CCOC(c4ccc(Cl)c(Cl)c4)C3)cccc2[nH]1 (centres undefined)	none
O=C(O)CN1CCC2(CC(=O)N(c3ccsc3)C2)C1 (centres undefined)	none
O=C(NCCc1csc(-c2ccc(F)cc2)n1)c1ccccc1Br	none
Cc1ccc(Nc2nc(C(=O)Nc3ccc4c(c3)OCCO4)nc3ccccc23)cc1	none
CC1=C(C(=O)NCCCN2CC(C)CC(C)C2)C2(CCCCC2)OC1=O (centres undefined)	Tgondii IFNg -80.5
O=S(=O)(NCC(c1cccnc1)c1c[nH]c2ccccc12)c1ccc2c(c1)CCCC2 (centres undefined)	none
CC(C(=O)N(C)CCC(C)(C)O)n1cc(Cl)cn1 (centres undefined)	none
Cc1ccc(S(=O)(=O)Nc2ccc3c(c2)C(=O)N([C@H](C)CO)C[C@@H](C)[C@H](CN(C)S(=O)(=O)c2cccs2)OCCCC[C@H](C)O3)cc1	Tgondii IFNg -131
CN1Cc2c(C(=O)Nc3cccc(Cl)c3)ncn2-c2ccccc2S1(=O)=O	none
CCC(C)N(Cc1cccc(Cl)c1)C(=O)c1ccc(C#CC(C)(C)O)o1 (centres undefined)	none
O=C(CCC1CCCC1)N1CCc2c([nH]c3ccccc23)C1c1ccc(Cl)cc1 (centres undefined)	Tgondii IFNg -106
CC(C)n1cnc2c(-c3cnn(C)c3)nc(C3CCN(Cc4cccnc4)CC3)cc21	none
CN1c2cc(F)ccc2C(=O)NC12CCN(C(=O)NCCc1ccccc1)CC2	none
CCOc1ccc(C2c3[nH]c4ccccc4c3CCN2C(=O)COC)cc1 (centres undefined)	none
COc1cccc(CNC(=O)CN2C(=O)CCc3cc(S(=O)(=O)N4CCC(C)CC4)ccc32)c1	none
CC(C)Nc1ncc(-c2nccn2Cc2ccc(F)c(F)c2)cn1	none
O=C(c1ccc2c(c1)OCO2)N1CCc2c([nH]c3ccccc23)C1c1ccc(F)cc1 (centres undefined)	Tgondii IFNg -109
Cc1ccc(C(=O)NCCc2sc(-c3cccc(F)c3)nc2C)cc1	none
O=C(c1ccc(Cn2ccnc2)o1)N1CCCC(c2ccn[nH]2)C1 (centres undefined)	none
CC(C)c1nnc(CN2CCCC3(CC2)CN(C)C(=O)O3)o1 (centres undefined)	none
Cc1nnnn1-c1ccc(C(=O)O)cc1	none
CCN1c2cc(C)ccc2-n2cccc2C12CCN(C(=O)Nc1cccc(Cl)c1)CC2	Tgondii IFNg -82
Cc1ccc(C(=O)N2CCc3c([nH]c4ccccc34)C2c2ccc(F)cc2)cc1 (centres undefined)	none
Cc1ccc(C2c3[nH]c4ccccc4c3CCN2C(=O)c2ccc(F)cc2)cc1 (centres undefined)	none
c1csc(-c2nc3ccc4ccccc4c3c3c2CCC3)c1	none
COc1ccc(CSc2nc3ccccc3n2C)cc1F	none
Cc1cc(C)cc(NC(=O)CC(=O)NCc2ccc3c(c2)CC(C)O3)c1 (centres undefined)	none
CN(C)CC(C)(C)Cn1cnc(-c2ccccc2)c1-c1cnn2cccnc12	none
COC(=O)CSc1nc2ccccc2n1Cc1c(F)cccc1Cl	none
CCCSc1ncc(CN2CCN(c3nccc4occc34)CC2)cn1	none
O=C1NC[C@H](COc2ccccn2)[C@]12CCN(Cc1ccccn1)C2	none
N#Cc1cccc(NC2COC3(CCN(C(=O)c4ccoc4)C3)C2)n1 (centres undefined)	none
O=C(NCc1cccc(C(F)(F)F)c1)c1cn2c(n1)CCCC2	none
CNC(=O)C(C)N(C)Cc1nc2ccccc2n1CC(C)C (centres undefined)	none
Cc1nc(-c2ccc(F)cc2)sc1CCNC(=O)C(=O)Nc1ccc2c(c1)OCO2	Tgondii IFNg -72
CC12CC3CC(C)(C1)CC(C(=O)N1CCCC1c1nc(-c4ccccn4)no1)(C3)C2 (centres undefined)	none
COCCOC(=O)C1=C(C)NC(C)=C(C(=O)OC/C=C/c2ccccc2)C1c1cccc([N+](=O)[O-])c1 (centres undefined)	Tgondii IFNg -73!
CC(=O)N1C2CN(Cc3ccc(C)o3)CC2C[C@@H]1C(=O)NCC1CC1 (some centres undefined)	none
O=C(NCC(c1cccnc1)c1c[nH]c2ccccc12)Nc1ccccc1Cl (centres undefined)	none
O=C(CCC(=O)N1CCCCCC1)NC[C@@H]1CCNC[C@H]1O	none
O=C(NCCCN1CCCCC1)c1csc(-c2ccc(N3CCCC3)nc2)n1	none
Cc1ccc2c(c1C)-n1cccc1C1(CCN(S(=O)(=O)Cc3ccccc3)CC1)N2	none
CCc1ccc(CN(Cc2ccncc2)Cc2ccc(F)cc2)nc1	none
Cc1c(CN2CCCC2c2ccccn2)[nH]c2ccc(F)cc12 (centres undefined)	none
O=C(c1cccc(N2CCNC2=O)c1)N1CC[C@@H](c2ccc(F)cc2)[C@H](O)C1	none
COc1ccc(-c2nc(N3CCN(c4ccccn4)CC3)c3ccccc3n2)cc1	none
c1ccc(Cn2cc(Cn3ccnc3-c3ccncc3)cn2)cc1	none
Cc1nnsc1-c1nc(-c2ccc(Cl)s2)cs1	Tgondii IFNg -84.9
CC(C)c1cc(C2CCN(C(=O)c3cccc(N4CCNC4=O)c3)CC2)[nH]n1	none
CC(=O)Nc1ccc(S(=O)(=O)N2CCN(c3ccccc3Cl)CC2)cc1	none
COc1cccc(CNC(=O)c2c(O)c3cccnc3n(-c3ccc(F)cc3)c2=O)c1	none
COC(=O)Nc1nc2ccc(C(=O)c3cccs3)cc2[nH]1	Tgondii IFNg -87
CC(C)N1CCC2(CC1)CN(C(=O)Nc1ccccc1)Cc1ccccc12	none
CCc1nc(OCC(=O)Nc2ccc(F)c(Cl)c2)c2ccccc2n1	none
